A selection: hits, their analogues and other compounds. The true share with any hit is near 8.9%.
M1 antagonist = antagonists of rat M1 muscarinic receptor; CHO-M1 cells, Fluo-4 calcium, ACh EC80 antagonist mode; stronger effect = lower value; B-score at 10 µM; 3.4% of 64,000 active;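 active = calcium fluorescence response, raw or row-and-column corrected B-score, differing from the plate sample mean either way at a set confidence level, mostly lower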
Htt clearance = compounds clearing mutant huntingtin protein; HeLa Exon1htt(103Q)mCFP, aggregate imaging; zero = plate's median compound well; inhibition, % at 1.5 µM; 0.42% of 47,000 active;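 active = inhibition of aggregate fluorescence above about 70%, also judged a hit by eye on the cell image, limit read from the data, passing the limit was not always enough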;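 also: cells exposed to compound for three days before fixation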
M1 ag = M1 muscarinic receptor agonism; AID 626; 3% of 64,000 active; B-score at 10 µM; CHO-M1 cells, Fluo-4 calcium fluorescence, agonist mode; stronger effect = higher value;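 active = fluorescence rise, raw or as B-score row- and column-corrected plate score, outside the 99.7% band of its plate's samples, either direction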
D1 allo mod = allosterically modulates the human D1 dopamine receptor; P21728; HEK293 D1, CRE-luciferase, dopamine EC30 potentiation; actives deviate in either direction; B-score at 10 µM; 5.9% of 58,000 active; AID 641;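 active = luminescence count or its row- and column-corrected plate score outside the 99.7% band of the plate's sample wells, on either side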
WNV NS2B-NS3 inh = inhibitors of West Nile virus NS2B-NS3 protease; WNV NS2B-NS3 protease, fluorogenic substrate Ex360/Em465; stronger effect = lower value; z-score (no concentration beside the values); 0.18% of 65,000 active; in the data active = z-score below about -3
Target sequence (P06935 1371-1501 limits assumed): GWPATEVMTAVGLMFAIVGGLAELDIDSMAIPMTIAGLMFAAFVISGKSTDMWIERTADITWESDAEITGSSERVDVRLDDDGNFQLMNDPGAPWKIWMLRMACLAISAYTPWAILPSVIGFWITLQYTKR
Target sequence (P06935 1502-1679 limits assumed): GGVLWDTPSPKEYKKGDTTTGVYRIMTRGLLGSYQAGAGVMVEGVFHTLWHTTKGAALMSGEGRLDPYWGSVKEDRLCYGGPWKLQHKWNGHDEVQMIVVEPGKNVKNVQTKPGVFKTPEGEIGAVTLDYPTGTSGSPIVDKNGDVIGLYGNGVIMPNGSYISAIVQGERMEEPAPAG
D1 PAM confirm = D1 receptor (human) allosteric modulation, confirmed; shares compounds with D1 allo mod; HEK293 D1 CRE-luciferase, dopamine EC30 potentiation; stronger effect = higher value; luminescence at 10 µM; 88% of 2,200 active; AID 642;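 active = luminescence in either of two replicates above the same-plate mean plus 3 SD of the low-dose dopamine control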
D1 no dopamine = activates D1 CRE-luciferase signal without dopamine present; luminescence at 10 µM; shares compounds with D1 allo mod; AID 646; HEK293 D1 CRE-luciferase, luminescence, no dopamine; stronger effect = higher value; 0.8% of 1,900 active; in the data active = luminescence above about 3900
Isoprot counter = alters isoproterenol CRE-luciferase response in HEK293 cells. shares compounds with D1 allo mod. HEK293 D1 CRE-luciferase, isoproterenol EC30 counter-screen. calls only at 10 µM. 63% of 2,200 active. AID 647;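 active = luminescence in either replicate above plate mean of wells with a partly effective reference agonist dose plus 3 SD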;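 also: isoproterenol raises cAMP through native beta-adrenoceptor Gs so signal bypasses D1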
Starred values were filed as active, the others as inactive; i = inactive; ? = inconclusive; / = not tested or not shown; + = active, no number.

SMILES	M1 antagonist	Htt clearance	M1 ag	D1 allo mod	WNV NS2B-NS3 inh	D1 PAM confirm	D1 no dopamine	Isoprot counter
O=c1nc(-c2ccccc2)c2cc(Cl)ccc2[nH]1	0.5	-42	0.61	6.7*	0.33	9072*	/	+
O=C(C1CCC1)N1CCc2cc(S(=O)(=O)N3CCN(c4ccccn4)CC3)ccc21	-0.41	/	-0.065	6.1*	0.92	10104*	/	+
O=C(Nc1cccnc1)c1cnn2c(C(F)F)cc(C3CC3)nc12	-2.3	/	0.61	5*	1.4	16636*	1580	+
O=C(c1ccc(Br)o1)N(Cc1ccccc1)c1ccccn1	0.41	/	0.31	/	0.4	/	/	/
CCOC(=O)c1c(CC(C)C)csc1NC=O	0.41	?	0.069	17*	-1	12684*	1528	+
CCOc1cc(C2C(C(=O)OC)=C(C)N=C3SCCC(=O)N32)ccc1OC(C)=O (stereo not given)	0.19	2	-0.48	5.1*	-0.13	6516*	/	+
C=CCSc1nnc(-c2ccccc2NC(=O)CC)c(=O)[nH]1	0.61	2	-1.1	/	-0.48	/	/	/
O=C(CCCc1nc2ccccc2s1)N1CCN(S(=O)(=O)c2cccs2)CC1	-0.67	/	-0.67	4.2*	-1.5	8136*	1520	i
Cc1ccc(NS(=O)(=O)c2cc(C(=O)O)ccc2Cl)cc1	0.41	/	0.38	0.2	0.44	/	/	/
COc1ccc(NC(=O)CCNC(=O)Cn2cnc3ccccc3c2=O)c(OC)c1	/	-39	/	-0.23	-1.4	/	/	/
CCN(CC)CCn1c2ccccc2c2cnc(N)c(C#N)c21	/	-23	/	/	/	/	/	/
C/C=C/CSc1nc2c(c(=O)[nH]c(=O)n2C)n1CCC	0.099	/	0.89	14*	0.2	14660*	1456	+
Cc1ccc(S(=O)(=O)Cn2nnnc2CN2CCCC3(CCCCC3)C2)cc1	-0.22	18	-0.044	/	-0.65	/	/	/
CCOC(=O)c1cnn2c(C(F)F)cc(C3CC3)nc12	0.0087	29	-0.26	3.7*	-0.09	14020*	1636	+
CC(=O)NC1(c2ccccc2)CCN(c2nc(C)cc(C)n2)CC1	0.45	/	-1.1	3.5*	0.06	7128	1700	i
O=C(C1CCC1)N1CCc2cc(S(=O)(=O)N3CCCCC3)ccc21	-0.26	34	-0.51	1.1	0.3	/	/	/
CSc1nnc(-c2cccs2)n1-c1ccccc1	0.44	-22	0.62	3.7*	-0.93	17328*	1712	+
COn1c(SC2CCCCC2)nc2ccccc2c1=O	0.034	-18	0.32	/	0.18	/	/	/
NC(=O)c1cc(-c2ccccc2)nc(N2CCCCCC2)n1	1	12	0.11	2.7*	-0.39	6540*	1320	i
Cc1nc2c3ccccc3n(CC#N)c(=O)n2n1	-1.2	-13	0.43	4.7*	-0.97	8580*	/	+
CCCc1nc2oc3c(NCC4CCCO4)ncnc3c2c2c1COC(C)(C)C2 (stereo not given)	/	/	/	15*	1.4	19660*	/	+
COc1ccc(CCN2CCCn3c2nc2c3c(=O)n(Cc3ccccc3F)c(=O)n2C)cc1OC	0.37	/	0.55	6.3*	0.07	17816*	1740	i
CCOC(=O)N1CCC(NC(=O)Cn2nc(Cc3ccncc3)c3ccccc3c2=O)CC1	0.06	24	-0.059	4.3*	1.1	6112	1664	i
CCOCCCNC(=O)c1cc2c(-c3ccc(Cl)cc3)nn(C)c2s1	0.58	17	-0.15	0.18	-0.37	/	/	/
Nc1cc(C(=O)c2ccccc2)ccc1N1CCOCC1	/	3	/	/	/	/	/	/
SMILES	M1 antagonist	Htt clearance	M1 ag	D1 allo mod	WNV NS2B-NS3 inh	D1 PAM confirm	D1 no dopamine	Isoprot counter
Nc1c(S(=O)(=O)c2cccs2)c2nc3ccccc3nc2n1CC1CCCO1 (stereo not given)	-0.086	-34	0.72	5.9*	-0.17	12068*	1576	+
CCCOc1ccc(C2C(C(=O)c3ccco3)=C(O)C(=O)N2CCCn2ccnc2)cc1 (stereo not given)	0.14	-20	-0.58	-0.048	0.01	/	/	/
O=c1c2cn[nH]c2nc(SCc2ccc3c(c2)OCCO3)n1-c1ccccc1	0.55	/	-0.45	7.9*	2.1	11032*	1768	+
COc1ccc(OC)c(N=C2C(=O)Nc3ccccc32)c1	0.34	/	-0.46	-0.58	-1.1	/	/	/
Cc1ccc(NC(=O)CC2Oc3ccccc3NC2=O)c(C)c1 (stereo not given)	0.31	-9	0.78	-0.093	0.44	/	/	/
NC(=O)c1cc(Cc2ccccc2)sc1NC(=O)c1ccco1	0.15	/	1.5	8.4*	-0.52	15080*	1668	+
Cc1cc(Cl)ccc1NC(=S)NCc1cccs1	/	1	/	/	/	/	/	/
CCOc1cc(C2C(C(=O)c3ccccc3)=C(C(=O)OC)Nc3nnnn32)ccc1O (stereo not given)	-0.32	/	-0.21	-0.33	0.07	/	/	/
Cc1cccc(OCC2=NS(=O)(=O)c3ccccc3N2)c1	0.00045	/	-0.85	/	-0.67	/	/	/
COC(=O)c1ccccc1NC(=O)C1CCCC1	0.22	40	1.1	6.6*	-1	9916*	1688	+
Cc1cc(C)n(-c2nc3c(c(=O)n(Cc4ccc(Cl)c(Cl)c4)c(=O)n3C)n2C)n1	0.067	-3	0.34	-0.24	-0.93	/	/	/
CCOc1ccc(-c2nnc(-c3ccco3)o2)cc1OCC	0.039	1	0.4	15*	-0.61	17272*	1612	+
N=C1C(c2ccccc2)=C(O)CN1c1ccc2c(c1)OCO2	-0.4	-11	1.1	-2	1.9	/	/	/
O=S(=O)(c1cc(Cl)ccc1Cl)n1nnc2ccccc21	-0.24	/	0.18	-0.58	0.57	/	/	/
Cc1ccc(N(Cc2cc(=O)[nH]c3ccccc23)C(=O)c2ccco2)cc1	-0.46	5	-0.57	2.6	1.8	/	/	/
COc1ccc(C2C(C#N)=C(N)Oc3cc(C)n(Cc4ccncc4)c(=O)c32)cc1 (stereo not given)	0.0088	0	0.27	0.55	0.79	/	/	/
CCCOc1cccc(C2C(C(=O)c3ccc(C)o3)=C(O)C(=O)N2CCCN(C)C)c1 (stereo not given)	0.12	/	-0.49	-0.28	0.35	/	/	/
COC(=O)c1cc2sc(Cl)cc2n1CC(=O)N1CCCc2ccccc21	-0.086	/	-0.28	5.5*	-1.4	9576*	1504	i
COc1ccc(-c2nc3n(n2)C(c2ccccc2)C2=C(CCCC2=O)N3)cc1OC (stereo not given)	0.44	/	0.44	1.1	-0.94	/	/	/
O=C1N(CN2CCC3(CC2)OCCO3)c2ccccc2C12OCCCO2	-0.56	14	-0.053	-0.84	-0.17	/	/	/
Cn1c(=O)c2c(nc(SCCCC#N)n2Cc2ccccc2F)n(C)c1=O	-0.29	-18	0.15	5.2*	-0.39	15976*	1696	i
CCn1c(=NC(=O)CN2C(=O)CCC2=O)sc2c(OC)ccc(OC)c21	0.061	/	-0.28	5.4*	-0.19	11544*	/	i
